MCL1 BIM primary: inhibitors of human MCL1 binding to BIM-BH3 peptide; inhibition, % at 10.9 µM; Q07820; 0.68% of 320,000 active; GST-MCL1 / FITC-Bim-BH3 fluorescence polarization; AID 2057;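 active = inhibition above the mean inhibition of all tested compounds plus 3 SD, set per campaign, cut at about 40% in these data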;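 also: higher means more loss of mP so more displacement of Bim peptide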
Target sequence (Q07820 whole entry, looked up): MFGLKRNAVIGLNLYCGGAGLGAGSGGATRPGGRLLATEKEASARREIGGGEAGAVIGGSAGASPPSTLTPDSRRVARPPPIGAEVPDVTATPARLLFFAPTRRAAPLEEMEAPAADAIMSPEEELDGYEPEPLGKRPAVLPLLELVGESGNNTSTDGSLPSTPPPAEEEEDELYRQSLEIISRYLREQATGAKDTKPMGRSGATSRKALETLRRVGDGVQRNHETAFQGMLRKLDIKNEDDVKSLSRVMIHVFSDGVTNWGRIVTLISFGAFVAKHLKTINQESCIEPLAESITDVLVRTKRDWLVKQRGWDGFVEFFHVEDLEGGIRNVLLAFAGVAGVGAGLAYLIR
Bcl-xL primary: Bcl-xL (human) inhibition; Q07817; GST-Bcl-xL / FITC-Bim BH3 peptide fluorescence polarization; inhibition, % at 10.9 µM; 0.7% of 320,000 active;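 active = inhibition above the mean of all tested compounds plus 3 SD, cutoff set per campaign, cut at about 30% in these data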;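 also: inhibitors lower millipolarization by displacing the labeled peptide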
Mcl1-Noxa inh: Mcl-1/Noxa interaction inhibition | 1.5% of 220,000 active | TR-FRET Mcl-1/Noxa peptide binding, 2 h | Q07820 | inhibition, % at 21.7 µM;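 active = compounds that cut the protein-peptide binding signal by more than 50% relative to plate controls in a single-dose test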;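 also: His-tagged Mcl-1 with rhodamine Noxa BH3 peptide and terbium anti-His antibody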
Bim-Mcl-1: disrupts Bim peptide binding to human Mcl-1; Bead-based flow cytometry, Bim peptide-Mcl-1 binding; inhibition, % at 10 µM; AID 1009; Q07820; 0.1% of 190,000 active; in the data active = inhibition above about 40%
Mcl1 Bid PPI: disrupts binding of human Mcl-1 to Bid peptide; Q07820; TR-FRET Mcl-1/Bid-Dy647 peptide binding, 1536-well; inhibition, % at 21.7 µM; 0.97% of 220,000 active; AID 1021;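 active = compounds that cut the binding signal by more than half at the single screening dose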;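 also: His-tagged Mcl-1 with europium anti-His antibody binding Bid BH3 peptide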
GLD-1 TGE inh: GLD-1-TGE RNA interaction inhibition (C. elegans) | Q17339 | purified GLD-1 + fluorescein TGE RNA, fluorescence polarization | inhibition, % at 5.96 µM | 0.44% of 320,000 active | AID 2280;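 active = percent inhibition above a per-plate cutoff, the plate mean of test compounds plus 3 SD, cut at about 30% in these data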
Target sequence (Q17339 whole entry, looked up): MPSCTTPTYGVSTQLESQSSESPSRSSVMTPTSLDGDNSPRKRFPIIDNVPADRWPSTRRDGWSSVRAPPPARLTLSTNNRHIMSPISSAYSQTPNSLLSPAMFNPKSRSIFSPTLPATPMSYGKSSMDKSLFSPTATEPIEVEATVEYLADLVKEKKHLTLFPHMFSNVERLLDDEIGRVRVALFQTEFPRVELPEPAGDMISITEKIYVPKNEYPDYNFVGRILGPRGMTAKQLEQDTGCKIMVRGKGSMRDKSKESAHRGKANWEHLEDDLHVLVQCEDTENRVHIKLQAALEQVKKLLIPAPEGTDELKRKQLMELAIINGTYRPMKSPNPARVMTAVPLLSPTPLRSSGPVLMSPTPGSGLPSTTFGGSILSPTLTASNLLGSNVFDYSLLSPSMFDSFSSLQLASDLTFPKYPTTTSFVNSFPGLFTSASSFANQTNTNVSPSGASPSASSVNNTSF
BCLXL inh confirm: counter-screen for MCL1 inhibitors: confirmation of human Bcl-xL inhibitors; shares compounds with MCL1 BIM primary; GST-Bcl-xL / FITC-Bim BH3 peptide FP binding; inhibition, % at 10.9 µM; 54% of 1,700 active; AID 2166;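 active = inhibition above a cutoff equal to the mean inhibition of all tested compounds plus 3 SD, cut at about 30% in these data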
MCL1 BIM confirm: MCL1-BIM-BH3 interaction inhibition, confirmation; shares compounds with MCL1 BIM primary; GST-MCL1 / FITC-Bim-BH3 fluorescence polarization; inhibition, % at 10.9 µM; 61% of 1,700 active; AID 2168;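 active = inhibition above the average of all tested compounds plus 3 SD, cut at about 40% in these data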
Large screens that a line does not name were inactive (follow-up assays come after a bar, where shown). Most compounds without a hit are left out; they make up all but 2.3% or so of the library.

NC(CO)C(=O)NNCc1ccc(O)c(O)c1O (stereo unspecified)	MCL1 BIM primary 72, Bcl-xL primary 36, Mcl1-Noxa inh 101 | BCLXL inh confirm 37 | MCL1 BIM confirm 61
Nc1ccc(Sc2cc(Cl)nc(N)n2)cc1	none
Cc1ccc(NC(=O)c2ccc(-n3cccn3)c([N+](=O)[O-])c2)cc1	none
COc1ccc(NC(=O)/C(C#N)=C/c2ccc[nH]2)c(OC)c1	none (no result: Mcl1-Noxa inh, Bim-Mcl-1, Mcl1 Bid PPI)
CN1C=CC2=C(C#N)C(N)C(C#N)(C#N)C(c3ccccc3)C2C1 (stereo unspecified)	MCL1 BIM primary 90, Bcl-xL primary 90, GLD-1 TGE inh 46 | BCLXL inh confirm 40 | MCL1 BIM confirm 56
O=C(Nc1ccc(F)cc1F)c1noc2c1CCC2	MCL1 BIM primary 47 | BCLXL inh confirm inactive | MCL1 BIM confirm 66
CCCc1cc(C(=O)NNC(=S)NC2CCCCC2)cs1	none (no result: Mcl1-Noxa inh, Bim-Mcl-1, Mcl1 Bid PPI)
O=C1c2ccccc2S(=O)(=O)c2cc(C(=O)N3CCC(C(=O)N4CCCCC4)CC3)ccc21	none (no result: Mcl1-Noxa inh, Bim-Mcl-1, Mcl1 Bid PPI)
CNS(=O)(=O)c1cccc(C(=O)NCC(c2ccco2)N(C)C)c1 (stereo unspecified)	none (no result: Mcl1-Noxa inh, Bim-Mcl-1, Mcl1 Bid PPI)
COc1ccc2oc(C(=O)OCC(=O)N(Cc3ccccc3)C(C)(C)C)c(C)c2c1	none (no result: Mcl1-Noxa inh, Bim-Mcl-1, Mcl1 Bid PPI)
C=CCNC(=O)C(C#N)c1nc2ccccc2nc1N1CCCCCC1 (stereo unspecified)	MCL1 BIM primary 71, Bcl-xL primary 74, GLD-1 TGE inh 57 | BCLXL inh confirm 32 | MCL1 BIM confirm inactive
COc1ccc(C2C(C(=O)c3cccs3)=C(O)C(=O)N2c2nncs2)cc1 (stereo unspecified)	MCL1 BIM primary 161, Bcl-xL primary 139, GLD-1 TGE inh 114 | BCLXL inh confirm 144 | MCL1 BIM confirm 165
Cc1ccc(SCCNC(=O)/C=C/c2ccc(Cl)cc2)cc1	MCL1 BIM primary 54 | BCLXL inh confirm inactive | MCL1 BIM confirm inactive
COc1ccc(CNC(=O)CSc2nnc3c(n2)[nH]c2ccccc23)cc1	none (no result: Mcl1-Noxa inh, Bim-Mcl-1, Mcl1 Bid PPI)
NC(=O)c1cc2ccc(O)cc2oc1=NCc1ccccc1	MCL1 BIM primary 151, Bcl-xL primary 129, GLD-1 TGE inh 95 | BCLXL inh confirm 170 | MCL1 BIM confirm 199
COc1ccc(/C=C2\Oc3cc(OC(=O)N4CCOCC4)ccc3C2=O)cc1	none (no result: Bim-Mcl-1)
CCc1cc(=O)oc2cc(C)c(CN3CCCC(C)C3)c(O)c12 (stereo unspecified)	MCL1 BIM primary 47, Mcl1-Noxa inh 52, Mcl1 Bid PPI 93 | BCLXL inh confirm inactive | MCL1 BIM confirm inactive
ClCc1nc2ccccc2n1Cc1ccccc1	MCL1 BIM primary 160, Bcl-xL primary 129, GLD-1 TGE inh 57 (no result: Mcl1-Noxa inh, Bim-Mcl-1, Mcl1 Bid PPI) | BCLXL inh confirm 54 | MCL1 BIM confirm 79
Cc1cc(OCC(=O)Nc2cnn(CCCC(=O)O)c2)ccc1Cl	none (no result: Mcl1-Noxa inh, Bim-Mcl-1, Mcl1 Bid PPI)
COc1ccccc1C(=O)Oc1ccc2c(c1)O/C(=C\c1ccncc1)C2=O	MCL1 BIM primary 142, Bcl-xL primary 123, GLD-1 TGE inh 101 | BCLXL inh confirm 32 | MCL1 BIM confirm 52
Cc1cc(C)n(CC(=O)NCc2cc(-c3nn(C)c(=O)c4ccccc34)ccc2C)n1	none
CCCCNc1c2c3c(cccc3n(C)c1=O)C(=O)c1ccccc1-2	MCL1 BIM primary active, Bcl-xL primary 198, GLD-1 TGE inh active | BCLXL inh confirm 178 | MCL1 BIM confirm active
CCC(=O)Oc1ccc2c(c1)O/C(=C\c1ccco1)C2=O	MCL1 BIM primary 118, Bcl-xL primary 112, GLD-1 TGE inh 89 (no result: Bim-Mcl-1) | BCLXL inh confirm 47 | MCL1 BIM confirm 76
CN(CC(=O)Nc1ccc(F)c(F)c1F)C(=O)Cc1ccc2c(c1)OCCO2	none (no result: Mcl1-Noxa inh, Bim-Mcl-1, Mcl1 Bid PPI)
O=C(Nc1ccncc1)c1sc2ccccc2c1Cl	none
CCc1ccc2nc(N(CCCN(C)C)C(=O)c3ccc(S(=O)(=O)N4CCCC4)cc3)sc2c1	MCL1 BIM primary 44 (no result: Mcl1-Noxa inh, Bim-Mcl-1, Mcl1 Bid PPI) | BCLXL inh confirm inactive | MCL1 BIM confirm inactive
Nc1cc(Nc2ccc(Br)cc2)nc(N)n1	MCL1 BIM primary 50, Bcl-xL primary 53 (no result: Bim-Mcl-1) | BCLXL inh confirm 44 | MCL1 BIM confirm 46
Cc1cc(O)c(Oc2cc(C)cc(O)c2O)c(O)c1	MCL1 BIM primary 52, Mcl1-Noxa inh 61 | BCLXL inh confirm 34 | MCL1 BIM confirm 46
COc1ccc(-n2c(SCC(=O)O)nc3sc4c(c3c2=O)CCCC4)cc1	none (no result: Mcl1-Noxa inh, Bim-Mcl-1, Mcl1 Bid PPI)
Cc1ccc(-c2nc(C)sc2CC(=O)OCC(=O)Nc2ccc(F)c(Cl)c2)cc1	none (no result: Mcl1-Noxa inh, Bim-Mcl-1, Mcl1 Bid PPI)
O=c1cc(-c2ccc(O)c(O)c2)oc2c1ccc1ccccc12	MCL1 BIM primary 45 (no result: Mcl1-Noxa inh, Bim-Mcl-1, Mcl1 Bid PPI) | BCLXL inh confirm inactive | MCL1 BIM confirm 45
c1ccc(-c2nnc(-c3ccco3)o2)cc1	none
c1coc(-c2nnc(-c3ccco3)nn2)c1	MCL1 BIM primary 75, Bcl-xL primary 43 (no result: Mcl1-Noxa inh, Bim-Mcl-1, Mcl1 Bid PPI) | BCLXL inh confirm 39 | MCL1 BIM confirm 68
N#C/C(=C\c1ccc[nH]1)C(=O)Nc1ccccc1Cl	MCL1 BIM primary 47, Bcl-xL primary 52 (no result: Mcl1-Noxa inh, Bim-Mcl-1, Mcl1 Bid PPI) | BCLXL inh confirm inactive | MCL1 BIM confirm inactive
CCCCc1ccc(NC(=O)Nc2cc(C)nn2C)cc1	MCL1 BIM primary 68 (no result: Mcl1-Noxa inh, Bim-Mcl-1, Mcl1 Bid PPI) | BCLXL inh confirm inactive | MCL1 BIM confirm inactive
C[C@H]1CN([C@@H](C)CO)C(=O)c2cc(NC(=O)NC3CCCCC3)ccc2O[C@H]1CN(C)C(=O)Nc1ccc(C(F)(F)F)cc1	none (no result: MCL1 BIM primary, Bcl-xL primary, Mcl1-Noxa inh, Bim-Mcl-1, Mcl1 Bid PPI)
CCOC(=O)c1ccccc1NC(=O)N1CCn2c(C)ccc2C1CC (stereo unspecified)	MCL1 BIM primary 63, Bcl-xL primary 62, GLD-1 TGE inh 33 | BCLXL inh confirm 35 | MCL1 BIM confirm inactive
O=C(CN1C(=O)/C(=C/c2ccco2)SC1=S)Nc1ccc(C(=O)O)c(O)c1	MCL1 BIM primary 73 (no result: Mcl1-Noxa inh, Bim-Mcl-1, Mcl1 Bid PPI) | BCLXL inh confirm inactive | MCL1 BIM confirm 48
Cc1cc(S(=O)(=O)N2CCOCC2)ccc1OCC(=O)Nc1ccc(F)cc1	none (no result: Mcl1-Noxa inh, Bim-Mcl-1, Mcl1 Bid PPI)
CCOC(=O)C1=C(C)OC(N)=C(C#N)C1c1cc(C)sc1C (stereo unspecified)	none
CC(C)[C@H](NC(=O)N1CCn2c1nc1ccccc12)C(=O)N1CCCCC1	none (no result: Mcl1-Noxa inh, Bim-Mcl-1, Mcl1 Bid PPI)
Nc1c(NCc2ccccc2)c(=O)[nH]c(=O)n1Cc1ccccc1	MCL1 BIM primary 88, Bcl-xL primary 70, GLD-1 TGE inh 86 | BCLXL inh confirm inactive | MCL1 BIM confirm inactive
Cc1ccccc1-n1c(SCc2c(C)noc2C)nnc1-c1cccnc1	MCL1 BIM primary 144, Bcl-xL primary 133, GLD-1 TGE inh 89 | BCLXL inh confirm 116 | MCL1 BIM confirm 136

Screens as filed in PubChem.
